About 83,000 compounds went through this panel and 20% of them were active in at least one assay; those are over-represented in the sample as a whole.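 Assay: single dose, 48 h. Readout: percent growth (0 = no net growth; negative = cell death). Active: <10.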 The source made the active and inactive calls.
Legend:
Experiment in all cases: NCI-60 one-dose screen, 48 h (100 = growth as untreated, 0 = no growth, -100 = all killed)
Details in all cases: 10 µM unless noted
SK-MEL-2 melanoma = system: SK-MEL-2 melanoma
EKVX NSCLC = system: EKVX NSCLC
SN12C renal = system: SN12C renal
UO-31 renal = system: UO-31 renal
TK-10 renal = system: TK-10 renal
ACHN renal = system: ACHN renal
CAKI-1 renal = system: CAKI-1 renal
A498 renal = system: A498 renal
CCRF-CEM leukemia = system: CCRF-CEM leukemia
MOLT-4 leukemia = system: MOLT-4 leukemia
SR leukemia = system: SR leukemia
OVCAR-8 ovarian = system: OVCAR-8 ovarian
OVCAR-5 ovarian = system: OVCAR-5 ovarian
OVCAR-4 ovarian = system: OVCAR-4 ovarian
SK-OV-3 ovarian = system: SK-OV-3 ovarian
IGROV1 ovarian = system: IGROV1 ovarian
OVCAR-3 ovarian = system: OVCAR-3 ovarian
HS 578T breast = system: HS 578T breast
NCI/ADR-RES ovarian = system: NCI/ADR-RES ovarian

Measured: growth

COc1cc(/C=C/c2ccccc2)cc(OC)c1
inactive: SK-MEL-2 melanoma 93.7% | EKVX NSCLC 78.9% | SN12C renal 100% | UO-31 renal 80.1% | TK-10 renal 95.9% | ACHN renal 96.6% | CAKI-1 renal 81.3% | A498 renal 88.7% | CCRF-CEM leukemia 108% | MOLT-4 leukemia 89.3% | SR leukemia 86.7% | OVCAR-8 ovarian 97.7% | OVCAR-5 ovarian 95.6% | OVCAR-4 ovarian 105% | SK-OV-3 ovarian 106% | IGROV1 ovarian 84.6% | OVCAR-3 ovarian 105% | HS 578T breast 104% | NCI/ADR-RES ovarian 99.6%

Cn1cc(-c2cc3ncnc(Nc4ccc(CC(=O)Nc5cc(C(C)(C)C)nn5C)cc4)c3s2)cn1
active: A498 renal -7.97% | SR leukemia 8.15%
inactive: SK-MEL-2 melanoma 22.3% | EKVX NSCLC 84.6% | SN12C renal 26.4% | UO-31 renal 28.8% | TK-10 renal 56.5% | ACHN renal 25.9% | CAKI-1 renal 19.3% | CCRF-CEM leukemia 13.7% | MOLT-4 leukemia 16.7% | OVCAR-8 ovarian 35.9% | OVCAR-5 ovarian 102% | OVCAR-4 ovarian 28.1% | SK-OV-3 ovarian 29.3% | IGROV1 ovarian 28.9% | OVCAR-3 ovarian 61.4% | HS 578T breast 32.3% | NCI/ADR-RES ovarian 101%

CCOC(=O)C1=C(N)Oc2c(sc3c(C)cccc23)C1c1ccc(OC)cc1 (centres undefined)
inactive: SK-MEL-2 melanoma 22.9% | EKVX NSCLC 88.5% | SN12C renal 39.7% | UO-31 renal 41.5% | TK-10 renal 110% | ACHN renal 34% | CCRF-CEM leukemia 24.3% | MOLT-4 leukemia 29.4% | SR leukemia 29.1% | OVCAR-8 ovarian 46.6% | OVCAR-5 ovarian 75.9% | OVCAR-4 ovarian 65.5% | SK-OV-3 ovarian 57.7% | IGROV1 ovarian 27.9% | OVCAR-3 ovarian 11% | HS 578T breast 30% | NCI/ADR-RES ovarian 30.8%
active: CAKI-1 renal 5.78% | A498 renal 4.89%

Cc1ccc(/C=C(\C#N)n2nc3cccc(F)c3n2)cc1
inactive: SK-MEL-2 melanoma 95.5% | EKVX NSCLC 83.5% | SN12C renal 95.3% | UO-31 renal 72.3% | TK-10 renal 90.8% | ACHN renal 79.7% | CAKI-1 renal 58.8% | A498 renal 56% | CCRF-CEM leukemia 104% | MOLT-4 leukemia 102% | SR leukemia 62.8% | OVCAR-8 ovarian 94.2% | OVCAR-5 ovarian 97.1% | OVCAR-4 ovarian 97% | SK-OV-3 ovarian 107% | IGROV1 ovarian 90.9% | OVCAR-3 ovarian 84.4% | HS 578T breast 91.5% | NCI/ADR-RES ovarian 86%

O=C(Nc1ccc(-c2nc(-c3cccc(OCCN4CCOCC4)c3)c(-c3ccnc(Br)c3)[nH]2)cc1)c1ccccc1
active: UO-31 renal -51.9% | CAKI-1 renal -6.68% | A498 renal -70.5% | MOLT-4 leukemia 1.62% | SR leukemia -11.6% | SK-OV-3 ovarian -25.6% | HS 578T breast -41%
inactive: SK-MEL-2 melanoma 25.3% | EKVX NSCLC 32.3% | SN12C renal 45.9% | TK-10 renal 48.6% | ACHN renal 28.3% | CCRF-CEM leukemia 15.1% | OVCAR-8 ovarian 41.5% | OVCAR-5 ovarian 35.4% | OVCAR-4 ovarian 55.2% | IGROV1 ovarian 43.4% | OVCAR-3 ovarian 44.2% | NCI/ADR-RES ovarian 53.4%

O=C(Nc1ccc(Cl)cc1F)c1ccccc1O
inactive: EKVX NSCLC 66.2% | SN12C renal 13.7% | TK-10 renal 56.6% | ACHN renal 34.2% | CAKI-1 renal 35.8% | CCRF-CEM leukemia 53.2% | MOLT-4 leukemia 29.7% | SR leukemia 15.8% | OVCAR-8 ovarian 44.8% | OVCAR-5 ovarian 71.1% | OVCAR-4 ovarian 54.6% | SK-OV-3 ovarian 42.3% | IGROV1 ovarian 20.5% | OVCAR-3 ovarian 30.9% | HS 578T breast 41.6% | NCI/ADR-RES ovarian 34.5%
active: SK-MEL-2 melanoma 2.56% | UO-31 renal 9.45% | A498 renal -21.8%

CCOC(=O)C1=C(N)Oc2c(sc3c(C)cccc23)C1c1ccc(F)cc1 (centres undefined)
inactive: SK-MEL-2 melanoma 42.5% | EKVX NSCLC 44.9% | SN12C renal 30.5% | UO-31 renal 40.7% | TK-10 renal 76% | ACHN renal 30.7% | MOLT-4 leukemia 10.2% | OVCAR-8 ovarian 19% | OVCAR-5 ovarian 27.9% | OVCAR-4 ovarian 42.7% | SK-OV-3 ovarian 60% | IGROV1 ovarian 16.9% | HS 578T breast 13.6%
active: CAKI-1 renal 2.3% | A498 renal -5.94% | CCRF-CEM leukemia 4.35% | SR leukemia 5.82% | OVCAR-3 ovarian -32.9% | NCI/ADR-RES ovarian 6.4%

O=c1c2cccc(Cl)c2sc2c(NCCCNCCO)nc3ccccc3c12
active: CAKI-1 renal -46.9% | CCRF-CEM leukemia -14.6% | MOLT-4 leukemia -40.3% | SR leukemia -51.2% | OVCAR-3 ovarian -7.4%
inactive: SK-MEL-2 melanoma 104% | EKVX NSCLC 53.9% | SN12C renal 39.1% | UO-31 renal 12.5% | TK-10 renal 39.1% | ACHN renal 10.3% | A498 renal 10.8% | OVCAR-8 ovarian 27% | OVCAR-5 ovarian 62.5% | OVCAR-4 ovarian 11.1% | SK-OV-3 ovarian 53.2% | IGROV1 ovarian 15.3% | HS 578T breast 20.3% | NCI/ADR-RES ovarian 38.4%

COc1cc2cc(Oc3ccc(NC(=O)Nc4cc(C(F)(F)F)cc(C(F)(F)F)c4)cc3)c(C)nc2cc1OCCN1CCOCC1
inactive: SK-MEL-2 melanoma 32.9% | EKVX NSCLC 21.4% | UO-31 renal 20.1% | TK-10 renal 53.6% | CAKI-1 renal 15.3% | A498 renal 40.7% | OVCAR-8 ovarian 17.2% | OVCAR-5 ovarian 46.6% | OVCAR-4 ovarian 17.9% | SK-OV-3 ovarian 22.7% | IGROV1 ovarian 33.5% | HS 578T breast 60.6%
active: SN12C renal 8.87% | ACHN renal 5.89% | CCRF-CEM leukemia 9.65% | MOLT-4 leukemia 8.21% | SR leukemia -34.9% | OVCAR-3 ovarian 9.29% | NCI/ADR-RES ovarian 9.17%

Cc1cccc2c3c(sc12)C(c1ccc(Cl)cc1)C(C#N)=C(N)O3 (centres undefined)
inactive: SK-MEL-2 melanoma 45.7% | EKVX NSCLC 44.5% | SN12C renal 25.2% | UO-31 renal 39% | TK-10 renal 71.7% | ACHN renal 25.2% | CCRF-CEM leukemia 13.2% | MOLT-4 leukemia 11.9% | SR leukemia 15.8% | OVCAR-8 ovarian 22.2% | OVCAR-5 ovarian 23.3% | OVCAR-4 ovarian 58.4% | SK-OV-3 ovarian 60.1% | IGROV1 ovarian 23.8% | HS 578T breast 15.9%
active: CAKI-1 renal 8.51% | A498 renal -6.58% | OVCAR-3 ovarian -17.3% | NCI/ADR-RES ovarian 9.13%

NC(=O)C1(Nc2ccc(Br)cc2)CCCC1
inactive: SK-MEL-2 melanoma 101% | EKVX NSCLC 92% | SN12C renal 102% | UO-31 renal 86.3% | TK-10 renal 104% | ACHN renal 101% | CAKI-1 renal 103% | A498 renal 99.8% | CCRF-CEM leukemia 99.8% | MOLT-4 leukemia 99% | SR leukemia 84.3% | OVCAR-8 ovarian 102% | OVCAR-5 ovarian 96.7% | OVCAR-4 ovarian 115% | SK-OV-3 ovarian 103% | IGROV1 ovarian 108% | OVCAR-3 ovarian 113% | HS 578T breast 111% | NCI/ADR-RES ovarian 111%

O=C(N/N=C/[C@H](O)[C@@H](O)[C@@H](O)[C@H](O)CO)c1ccc(NC(=O)c2cccnc2)cc1
inactive: SK-MEL-2 melanoma 109% | EKVX NSCLC 107% | SN12C renal 99.4% | UO-31 renal 92.5% | TK-10 renal 106% | ACHN renal 103% | CAKI-1 renal 101% | A498 renal 107% | CCRF-CEM leukemia 103% | MOLT-4 leukemia 114% | SR leukemia 103% | OVCAR-8 ovarian 105% | OVCAR-5 ovarian 106% | OVCAR-4 ovarian 102% | SK-OV-3 ovarian 108% | IGROV1 ovarian 110% | OVCAR-3 ovarian 120% | HS 578T breast 108% | NCI/ADR-RES ovarian 106%

CCCCn1c(=O)c(-c2cc(-c3ccc(Cl)cc3)nc(-c3ccc(Cl)cc3)c2)cc2cc(Cl)ccc21
inactive: SK-MEL-2 melanoma 120% | EKVX NSCLC 105% | SN12C renal 91.2% | UO-31 renal 88.4% | TK-10 renal 107% | ACHN renal 107% | CAKI-1 renal 94.3% | A498 renal 123% | CCRF-CEM leukemia 104% | MOLT-4 leukemia 104% | SR leukemia 106% | OVCAR-8 ovarian 101% | OVCAR-5 ovarian 98.4% | OVCAR-4 ovarian 105% | SK-OV-3 ovarian 102% | IGROV1 ovarian 103% | OVCAR-3 ovarian 117% | HS 578T breast 108% | NCI/ADR-RES ovarian 109%

CCOC(=O)c1cn2ncnc(Oc3ccc(NC(=O)NCCN(CC)CC)c(Cl)c3)c2c1C
active: SR leukemia -26.6%
inactive: SK-MEL-2 melanoma 112% | EKVX NSCLC 77.2% | SN12C renal 68.3% | UO-31 renal 57% | TK-10 renal 110% | ACHN renal 88.2% | CAKI-1 renal 68.8% | A498 renal 90.3% | CCRF-CEM leukemia 35.5% | MOLT-4 leukemia 49.2% | OVCAR-8 ovarian 81% | OVCAR-5 ovarian 80.8% | OVCAR-4 ovarian 90.3% | SK-OV-3 ovarian 92.1% | IGROV1 ovarian 87.3% | OVCAR-3 ovarian 68.6% | HS 578T breast 77.7% | NCI/ADR-RES ovarian 77.6%

COc1ccc(C2C(C#N)=C(N)Oc3c2sc2c(C)cccc32)cc1 (centres undefined)
inactive: SK-MEL-2 melanoma 48.2% | EKVX NSCLC 42.3% | SN12C renal 23.9% | UO-31 renal 33.9% | TK-10 renal 63.8% | ACHN renal 28.3% | MOLT-4 leukemia 12.9% | SR leukemia 15.4% | OVCAR-8 ovarian 22.6% | OVCAR-5 ovarian 23.5% | OVCAR-4 ovarian 50.1% | SK-OV-3 ovarian 67.4% | IGROV1 ovarian 23.3% | HS 578T breast 18.6%
active: CAKI-1 renal 3.44% | A498 renal -5.44% | CCRF-CEM leukemia 8% | OVCAR-3 ovarian 4.88% | NCI/ADR-RES ovarian 4.33%

CCCCCCn1c(-c2ccc(C(=O)O/N=C(\N)c3ccc4c(c3)OCO4)cc2)nc(-c2ccccc2)c1-c1ccccc1
inactive: SK-MEL-2 melanoma 70.9% | A498 renal 37.2% | OVCAR-8 ovarian 17.7% | OVCAR-5 ovarian 43.2% | OVCAR-4 ovarian 39.6% | SK-OV-3 ovarian 98.7% | OVCAR-3 ovarian 32.4%
active: EKVX NSCLC -33.5% | SN12C renal -7.53% | UO-31 renal -89.2% | TK-10 renal -9.77% | ACHN renal -88.2% | CAKI-1 renal -21.3% | CCRF-CEM leukemia -34.4% | MOLT-4 leukemia 0.83% | SR leukemia -26.3% | IGROV1 ovarian -68.5% | HS 578T breast 4.78% | NCI/ADR-RES ovarian -52.8%

From PubChem BioAssay (NCI)
